In paper PMC10726135, “HNF4α isoforms regulate the circadian balance between carbohydrate and lipid metabolism in the liver”:
Over roughly 18,000 sequences, “log2 normalized intensity” has its median near 0.39; the highest 2% begin near 6.6. For the sample, the highest values were picked, then their nearest neighbours and some sequences at random.

The sequences below were run against T1, HNF4alpha2 (COS-7 nuclear extract) (Homo sapiens, UniProt P41235 1-474) (assay: protein-binding microarray; COS-7 nuclear extract on double-stranded Agilent 4x180k PBM; binding buffer, salt, pH and temperature not given in the material; high values mean tight binding). Conditions: chain copies: 2; label: 3' end of strand 1 on the slide; dsDNA, one strand shown.
T1 sequence: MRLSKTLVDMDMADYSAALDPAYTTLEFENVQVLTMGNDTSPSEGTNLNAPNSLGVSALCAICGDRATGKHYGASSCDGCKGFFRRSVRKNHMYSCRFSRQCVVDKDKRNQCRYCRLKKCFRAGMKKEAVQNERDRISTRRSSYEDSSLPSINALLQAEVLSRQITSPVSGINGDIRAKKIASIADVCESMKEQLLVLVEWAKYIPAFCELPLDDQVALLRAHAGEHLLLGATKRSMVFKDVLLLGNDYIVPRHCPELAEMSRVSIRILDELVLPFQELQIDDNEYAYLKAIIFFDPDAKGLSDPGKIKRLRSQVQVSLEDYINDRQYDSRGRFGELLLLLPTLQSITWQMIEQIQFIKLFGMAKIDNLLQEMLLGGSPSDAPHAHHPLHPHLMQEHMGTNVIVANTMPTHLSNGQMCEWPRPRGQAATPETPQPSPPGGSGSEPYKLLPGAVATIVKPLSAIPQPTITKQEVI
In short: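 Binding signal was defined as the normalized, background-corrected gProcessedSignal reported by Agilent software. It came from nuclear extracts of COS-7 cells transiently transfected with a human HNF4α isoform expression vector, applied to a custom Agilent SurePrint G3 4x180k array. That array held ~44,000 test sequences in quadruplicate as double-stranded ~60-nt oligonucleotides, and bound HNF4α was imaged at 2-µm resolution on an Agilent G2565CA scanner.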
In the case of “AGGTACTAAGAGATTTGAATATGTACATGGGCCTAGGGAGATTAGAGTATCGGTCGA”, the binding signal was 1.38 log2 normalized intensity. Work on “GGCAAAACACCCCTTTCACTTCTTCCCCTCGCCTAGGGAGATTAGAGTATCGGTCGA” yielded a binding signal of 3.8 log2 normalized intensity. With “CATGACCTTTGGACTGTGACCCCACCTCTCGCCTAGGGAGATTAGAGTATCGGTCGA” the binding signal was 7.45 log2 normalized intensity. “ACCACCTTCCCCCATCCCCAACAAAGCTCTGCCTAGGGAGATTAGAGTATCGGTCGA” was tested, and the binding signal was 4.7 log2 normalized intensity. Sequence “TGCTCCAGTAAAAGCTCTACCTGACCTCCCGCCTAGGGAGATTAGAGTATCGGTCGA” has a binding signal of 2.94 log2 normalized intensity. For “TTACATGCCTTATCTGGTTCAAAGGTCATTGCCTAGGGAGATTAGAGTATCGGTCGA”, the binding signal was 7.65 log2 normalized intensity. Sequence “CACATTGCAGTATGCCCCCCCACCCCACACGCCTAGGGAGATTAGAGTATCGGTCGA” has a binding signal of 6.96 log2 normalized intensity. In the case of “CAGTTATCAGACAGAGGAATTCAGCAGGATGCCTAGGGAGATTAGAGTATCGGTCGA”, the binding signal was -0.611 log2 normalized intensity. Sequence “CTGCCAAAGTTCAGCCTTGGGGCCATTCCAGCCTAGGGAGATTAGAGTATCGGTCGA” has a binding signal of 0.325 log2 normalized intensity. “AAGAAGGTTTACTCAAGCAAAAAGTTTGGAGCCTAGGGAGATTAGAGTATCGGTCGA” gave a binding signal of 0.467 log2 normalized intensity. Work on “GTGGCTACCTGTGCAGATATTTAACCTTTGGCCTAGGGAGATTAGAGTATCGGTCGA” yielded a binding signal of 4.11 log2 normalized intensity. “CAGCAGGGCACCGCCTCCACACCCCAGCCTGCCTAGGGAGATTAGAGTATCGGTCGA” showed a binding signal of 3.03 log2 normalized intensity. For “CTCTGAGATTCGGTGAGGGATTGTTTAGGTGCCTAGGGAGATTAGAGTATCGGTCGA”, the binding signal was 0.957 log2 normalized intensity. “CTGAATAAAACAAACTCATTTTGATCTTTGGCCTAGGGAGATTAGAGTATCGGTCGA” was tested, and the binding signal was 2.24 log2 normalized intensity. Sequence “ACTTTGCCTTTTGGCTAAAGTCCAAATTCCGCCTAGGGAGATTAGAGTATCGGTCGA” has a binding signal of 5.14 log2 normalized intensity. “TTCCACTGACTTGCAACCTTTGCCCTGTTGGCCTAGGGAGATTAGAGTATCGGTCGA” was tested, and the binding signal was 6.31 log2 normalized intensity. Work on “AGAAAACACAGAGATCTGATCAAAGGTCATGCCTAGGGAGATTAGAGTATCGGTCGA” yielded a binding signal of 5.9 log2 normalized intensity. “GGACTGTGACCCCACCTCTCAGACAGAGCTGCCTAGGGAGATTAGAGTATCGGTCGA” was tested, and the binding signal was 2.75 log2 normalized intensity. “TCTTTGTTCAGAGGGCATGTTGAGTGGAATGCCTAGGGAGATTAGAGTATCGGTCGA” gave a binding signal of 2.13 log2 normalized intensity. Work on “AGGGATTCCTGAAGATCGCAGACTTTGGACGCCTAGGGAGATTAGAGTATCGGTCGA” yielded a binding signal of 5.66 log2 normalized intensity. With “ATTTATCAAGATGAACTTTGACCCACCTACGCCTAGGGAGATTAGAGTATCGGTCGA” the binding signal was 8.26 log2 normalized intensity. Work on “AATTCACGTCATTTTGTCACCTACATGTGAGCCTAGGGAGATTAGAGTATCGGTCGA” yielded a binding signal of 1.67 log2 normalized intensity. For “TAATCCCTGAGCCTGGACCTTGGAATGTCAGCCTAGGGAGATTAGAGTATCGGTCGA”, the binding signal was 3.33 log2 normalized intensity. “TTTATCCTTTTTTGAAGGTTAAAGTCCATTGCCTAGGGAGATTAGAGTATCGGTCGA” was tested, and the binding signal was 7 log2 normalized intensity. Work on “TCTGTATGTCTAAGGTTTCTCAGCCCCATCGCCTAGGGAGATTAGAGTATCGGTCGA” yielded a binding signal of 4.27 log2 normalized intensity. Sequence “TGTCTCCCTCTGCAGCAAAGTCCAGGCATAGCCTAGGGAGATTAGAGTATCGGTCGA” has a binding signal of 1.13 log2 normalized intensity. For “TCTCTCTCTCTTTCTTCCCCCACTCCAAGTGCCTAGGGAGATTAGAGTATCGGTCGA”, the binding signal was 5.09 log2 normalized intensity. “TTCGGTGCTGACCTTTGTTCACATTTGTGCGCCTAGGGAGATTAGAGTATCGGTCGA” gave a binding signal of 5.06 log2 normalized intensity. Sequence “AATTCCCTGCAAGGACAAAGGTCATGTTTTGCCTAGGGAGATTAGAGTATCGGTCGA” has a binding signal of 6.26 log2 normalized intensity. “CTCCTCCCTCAGGGATCTTTGCACTTGATGGCCTAGGGAGATTAGAGTATCGGTCGA” showed a binding signal of 1.32 log2 normalized intensity. In the case of “CCCTGCAGTCCTCTGCTTATCTGGCCTGCTGCCTAGGGAGATTAGAGTATCGGTCGA”, the binding signal was -0.935 log2 normalized intensity. With “GATCCTCCCACTTCAGCCTCCCGAGTAGTTGCCTAGGGAGATTAGAGTATCGGTCGA” the binding signal was 2.81 log2 normalized intensity. “CCCTGCCTGACCTGCCCTTTGTCCCTCCTGGCCTAGGGAGATTAGAGTATCGGTCGA” showed a binding signal of 4.51 log2 normalized intensity. Sequence “TTCACCTTTCGCCCTTTGTCCTATGACTCTGCCTAGGGAGATTAGAGTATCGGTCGA” has a binding signal of 4.63 log2 normalized intensity. In the case of “CATGGACTTTGAACCAAGATATGCTAACATGCCTAGGGAGATTAGAGTATCGGTCGA”, the binding signal was 4.81 log2 normalized intensity. In the case of “CCAGTGAGACCCATTTTGGACTTTGACCTCGCCTAGGGAGATTAGAGTATCGGTCGA”, the binding signal was 11.9 log2 normalized intensity. For “AGACTTTTTTTTTCTTAATTGCCCTTTGCCGCCTAGGGAGATTAGAGTATCGGTCGA”, the binding signal was 4.26 log2 normalized intensity. In the case of “TTGACCTTTGGCCAAGGGCAGTGTTTGCCCGCCTAGGGAGATTAGAGTATCGGTCGA”, the binding signal was 5.35 log2 normalized intensity. Sequence “CCTGGCCATTTCTCAGGTTGTGTTTGCAGTGCCTAGGGAGATTAGAGTATCGGTCGA” has a binding signal of 1.53 log2 normalized intensity. “ATTCTTTGCCATGACCTTTGAAGCCCAGAAGCCTAGGGAGATTAGAGTATCGGTCGA” showed a binding signal of 4.66 log2 normalized intensity. Sequence “CCCTTTGCACATGCCCCTCCCAGGGACACAGCCTAGGGAGATTAGAGTATCGGTCGA” has a binding signal of 3.12 log2 normalized intensity. Work on “AACTCTCAGTTTGGCTCTTATGTCCCTCCTGCCTAGGGAGATTAGAGTATCGGTCGA” yielded a binding signal of 1.35 log2 normalized intensity. For “ATTTTCTCATCCCAGGGATAATGATAAAGAGCCTAGGGAGATTAGAGTATCGGTCGA”, the binding signal was -0.184 log2 normalized intensity. Sequence “GAGACTTTGGACTTTGGACTTGGGACTTTCGCCTAGGGAGATTAGAGTATCGGTCGA” has a binding signal of 9.27 log2 normalized intensity. In the case of “AATCTGAATTAACTCTTTACACAGTTCTGAGCCTAGGGAGATTAGAGTATCGGTCGA”, the binding signal was -0.00196 log2 normalized intensity.
